Laboratory results from PubChem BioAssay (EPA / NIEHS).
Records with an inconclusive call do not appear. The source made the active and inactive calls. The calls were made as follows: active = hit-call score of the fitted dose curve at least 0.9, where 1 is the maximum; inconclusive = response in the unintended direction; inactive = score below 0.9.

Assays:
[1] = biological target: Muscarinic acetylcholine receptor M5 (Homo sapiens) (UniProt P08912); assay: NVS_GPCR_hM5: NovaScreen (NVS) G Protein-Coupled Receptor Assay for human Muscarinic, M5 Receptor (AID 2283275)
Summary of the method: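 Chemicals passing a primary duplicate screen at 25 uM were run as singleton concentration series, maximum 50 uM. Displacement of a specific radioligand from CHO-extracted receptor was read by filter scintillation after 1 h, relative to DMSO.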

[2] = biological target: human Opioid Receptor Delta 1 (Opiate D1), OPRD1 (gene 4985) (UniProt P41143); assay: NVS_GPCR_hOpiate_D1: NovaScreen (NVS) G Protein-Coupled Receptor Assay for human Opioid Receptor Delta 1 (Opiate D1) (AID 2283280)
Summary of the method: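 Membrane preparations from CHO cells bearing the human receptor were incubated 1 h with test chemical, and bound radioligand was counted after filtration. Actives from 25 uM duplicate screening were retested in concentration-response.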

[3] = biological target: human Orphanin, Opioid Related Nociceptin Receptor 1 (ORL1), OPRL1 (gene 4987) (UniProt P41146); assay: NVS_GPCR_hORL1: NovaScreen (NVS) G Protein-Coupled Receptor Assay for human Orphanin, Opioid Related Nociceptin Receptor 1 (ORL1) (AID 2283283)
Summary of the method: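 Cell-free binding using HEK293-derived receptor protein: radioligand displacement measured by filter scintillation 1 hour after dosing. Primary testing at 25 uM in duplicate, followed by singleton concentration series up to 50 uM; DMSO served as negative control.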

[4] = biological target: human Vasopressin 1A Receptor (V1A), AVPR1A (gene 552) (UniProt P37288); assay: NVS_GPCR_hV1A: NovaScreen (NVS) G Protein-Coupled Receptor Assay for human Vasopressin 1A Receptor (V1A) (AID 2283284)
Summary of the method: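 Single-concentration duplicate screen at 25 uM, with concentration-response follow-up (top 50 uM) for actives. The assay measured displacement of a radioligand from human platelet-derived receptor after 1.5 h, detected by filtration and scintillation counting.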

[5] = biological target: human Thromboxane A2 Receptor (TXA2), TBXA2R (gene 6915) (UniProt P21731); assay: NVS_GPCR_hTXA2: NovaScreen (NVS) G Protein-Coupled Receptor Assay for human Thromboxane A2 Receptor (TXA2) (AID 2283282);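 also: actives reduce bound radioligand signal relative to DMSO baseline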
Summary of the method: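 Human platelet membranes tested for radioligand displacement by filtration and scintillation counting 1 h post-dose. Screened in duplicate at 25 uM; activity fitted as signal loss relative to DMSO.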

[6] = biological target: human Purinergic Receptor P2Y, P2RY1 (gene 5028) (UniProt P47900); assay: NVS_GPCR_hPY2: NovaScreen (NVS) G Protein-Coupled Receptor Assay for human Purinergic Receptor P2Y (AID 2283281)
Protocol: NVS_GPCR_hPY2 is a biochemical, single-readout assay that uses extracted gene-proteins from U937 in a cell-free assay. Measurements were taken 1 hour after chemical dosing in a 48-well plate.NVS_GPCR_hPY2 is one of one assay component(s) measured or calculated from the NVS_GPCR_hPY2 assay. It is designed to make measurements of radioligand binding, a form of binding reporter, as detected with scintillation counting signals by Filter-based radiodetection technology.Data from the assay component NVS_GPCR_hPY2 was analyzed into 1 assay endpoint. This assay endpoint, NVS_GPCR_hPY2, was analyzed in the positive analysis fitting direction relative to DMSO as the negative control and baseline of activity. Using a type of binding reporter, loss-of-signal activity can be used to understand changes in the binding as they relate to the gene P2RY1. Furthermore, this assay endpoint can be referred to as a primary readout, because the performed assay has only produced 1 assay endpoint. To generalize the intended target to other relatable targets, this assay endpoint is annotated to the gpcr intended target family, where the subfamily is rhodopsin-like receptor.
Binding assays used specific radioligands (tritiated, iodinated) with non-radioactive competitive displacement ligands in agonist or antagonist protocols (as indicated) and various reference compounds and inhibitors to titrate specific binding to receptors and transporters. Most enzyme assays (CYPs, kinases, phosphatases, proteases, HDACs) used recombinant protein and specific substrates (fluorescence mostly, some colorimetric and radioactive) and inhibitors, followed by a biochemical separation of substrate and product. All assays for the biochemical HTS were initially run in duplicate at a single concentration (10 uM for CYP450 assays and 25 uM for all others). Assay-chemical combinations meeting a pre-defined threshold (e.g., 30% inhibition and other criteria defined below) were then run in singleton concentration-response format with maximum concentration of 20 uM for CYPs and 50 uM for all others. Each assay was run with positive and negative controls, and concurrent controls on every plate. The follow-up (secondary) screen tested active chemical-pairs in concentration series, as well as a few additional assays not tested in the primary screen, some selected negative inactives, and several cases re-run in the concentration series for confirmatory purposes.

[7] = biological target: Neuropeptide Y receptor type 2 (Homo sapiens) (UniProt P49146); assay: NVS_GPCR_hNPY2: NovaScreen (NVS) G Protein-Coupled Receptor Assay for human Neuropeptide Receptor Y2 (NPY2) (AID 2283277)
Summary of the method: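 Chemicals were first tested in duplicate at 25 uM, then actives in singleton concentration series to 50 uM. Tracer binding to SK-N-MC-derived protein measured cell-free after 1 h via filter scintillation; signal loss relative to DMSO.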

[8] = biological target: human Neurokinin, NK2 Receptor, TACR2 (gene 6865) (UniProt P21452); assay: NVS_GPCR_hNK2: NovaScreen (NVS) G Protein-Coupled Receptor Assay for human Neurokinin, NK2 Receptor (AID 2283278);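 also: actives reduce bound radioligand signal relative to DMSO baseline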
Summary of the method: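 Filter-based scintillation counting measured radioligand bound to receptor extracted from CHO cells, 4 hours after compound addition. Chemicals screened first at 25 uM in duplicate, with actives retested in concentration series relative to DMSO.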

[9] = biological target: human Neurotensin Receptor (NTS), NTSR1 (gene 4923) (UniProt P30989); assay: NVS_GPCR_hNTS: NovaScreen (NVS) G Protein-Coupled Receptor Assay for human Neurotensin Receptor (NTS) (AID 2283279)
Summary of the method: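 Compounds competed with a radiolabelled ligand for binding to CHO-derived human neurotensin receptor; bound signal counted after filtration, 1 h. Screened first at a single concentration of 25 uM in duplicate, then concentration series to 50 uM maximum for actives.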

[10] = biological target: human Neuropeptide Receptor Y1 (NPY1), NPY1R (gene 4886) (UniProt P25929); assay: NVS_GPCR_hNPY1: NovaScreen (NVS) G Protein-Coupled Receptor Assay for human Neuropeptide Receptor Y1 (NPY1) (AID 2283276)
Summary of the method: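 Displacement of specific radioligand from NPY1 receptor of SK-N-MC origin, read by filtration and scintillation after 1 h. Compounds first tested at 25 uM in duplicate, then actives in concentration series; signal loss relative to DMSO.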

Sequence of human Purinergic Receptor P2Y, P2RY1 (gene 5028) (P47900 whole entry, looked up): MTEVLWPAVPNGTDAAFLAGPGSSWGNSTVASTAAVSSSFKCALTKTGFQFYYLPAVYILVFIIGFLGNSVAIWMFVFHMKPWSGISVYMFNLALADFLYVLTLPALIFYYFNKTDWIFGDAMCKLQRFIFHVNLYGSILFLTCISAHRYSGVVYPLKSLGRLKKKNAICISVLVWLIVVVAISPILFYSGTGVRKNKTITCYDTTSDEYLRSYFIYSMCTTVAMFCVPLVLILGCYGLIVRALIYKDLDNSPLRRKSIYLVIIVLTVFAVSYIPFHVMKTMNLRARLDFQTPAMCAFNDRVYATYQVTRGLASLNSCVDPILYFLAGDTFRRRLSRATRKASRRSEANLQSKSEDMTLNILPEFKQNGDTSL
Sequence of human Thromboxane A2 Receptor (TXA2), TBXA2R (gene 6915) (P21731 whole entry, looked up): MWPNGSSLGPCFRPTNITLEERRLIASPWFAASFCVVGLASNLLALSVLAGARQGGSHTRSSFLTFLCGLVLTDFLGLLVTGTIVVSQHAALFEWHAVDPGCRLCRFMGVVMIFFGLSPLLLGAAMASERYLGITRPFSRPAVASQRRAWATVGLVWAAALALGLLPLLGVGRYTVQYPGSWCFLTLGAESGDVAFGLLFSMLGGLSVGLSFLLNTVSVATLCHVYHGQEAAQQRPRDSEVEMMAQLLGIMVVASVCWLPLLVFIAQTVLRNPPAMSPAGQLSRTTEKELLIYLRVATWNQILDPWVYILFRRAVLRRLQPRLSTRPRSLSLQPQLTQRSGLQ
Sequence of Muscarinic acetylcholine receptor M5 (Homo sapiens) (P08912 whole entry, looked up): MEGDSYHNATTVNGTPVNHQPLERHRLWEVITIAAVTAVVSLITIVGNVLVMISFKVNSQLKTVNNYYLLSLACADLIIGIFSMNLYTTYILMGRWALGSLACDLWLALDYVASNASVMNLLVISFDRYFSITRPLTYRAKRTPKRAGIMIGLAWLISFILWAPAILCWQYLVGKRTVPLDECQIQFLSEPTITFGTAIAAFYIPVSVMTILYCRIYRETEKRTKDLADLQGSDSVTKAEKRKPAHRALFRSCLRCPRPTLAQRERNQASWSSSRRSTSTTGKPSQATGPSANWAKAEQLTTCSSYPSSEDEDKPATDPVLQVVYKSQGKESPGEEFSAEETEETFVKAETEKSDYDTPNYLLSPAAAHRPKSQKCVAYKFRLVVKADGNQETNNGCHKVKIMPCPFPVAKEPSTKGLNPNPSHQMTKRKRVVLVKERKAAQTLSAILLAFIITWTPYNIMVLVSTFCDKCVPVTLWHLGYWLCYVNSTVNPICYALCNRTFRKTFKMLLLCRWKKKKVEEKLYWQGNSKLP
Sequence of human Vasopressin 1A Receptor (V1A), AVPR1A (gene 552) (P37288 whole entry, looked up): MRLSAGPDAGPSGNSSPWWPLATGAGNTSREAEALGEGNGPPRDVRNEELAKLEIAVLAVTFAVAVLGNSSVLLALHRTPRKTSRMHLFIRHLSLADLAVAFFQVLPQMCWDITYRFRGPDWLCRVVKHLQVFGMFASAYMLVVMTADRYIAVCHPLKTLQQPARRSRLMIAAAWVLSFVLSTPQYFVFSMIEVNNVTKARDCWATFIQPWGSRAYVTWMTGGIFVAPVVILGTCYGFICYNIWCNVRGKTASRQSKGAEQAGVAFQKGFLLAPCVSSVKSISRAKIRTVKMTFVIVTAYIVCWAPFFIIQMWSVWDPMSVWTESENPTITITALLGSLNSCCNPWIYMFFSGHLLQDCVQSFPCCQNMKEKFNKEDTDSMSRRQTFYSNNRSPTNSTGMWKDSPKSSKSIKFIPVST
Sequence of human Opioid Receptor Delta 1 (Opiate D1), OPRD1 (gene 4985) (P41143 whole entry, looked up): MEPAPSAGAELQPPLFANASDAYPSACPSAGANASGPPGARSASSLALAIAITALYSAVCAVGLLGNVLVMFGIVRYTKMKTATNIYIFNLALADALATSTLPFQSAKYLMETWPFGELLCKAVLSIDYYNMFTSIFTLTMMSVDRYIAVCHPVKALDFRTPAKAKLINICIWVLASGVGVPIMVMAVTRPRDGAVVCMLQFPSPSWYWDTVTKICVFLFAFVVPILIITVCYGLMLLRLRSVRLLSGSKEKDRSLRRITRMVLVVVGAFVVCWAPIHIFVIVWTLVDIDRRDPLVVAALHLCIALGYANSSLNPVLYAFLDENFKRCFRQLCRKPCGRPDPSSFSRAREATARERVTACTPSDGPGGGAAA
Sequence of human Neurokinin, NK2 Receptor, TACR2 (gene 6865) (P21452 whole entry, looked up): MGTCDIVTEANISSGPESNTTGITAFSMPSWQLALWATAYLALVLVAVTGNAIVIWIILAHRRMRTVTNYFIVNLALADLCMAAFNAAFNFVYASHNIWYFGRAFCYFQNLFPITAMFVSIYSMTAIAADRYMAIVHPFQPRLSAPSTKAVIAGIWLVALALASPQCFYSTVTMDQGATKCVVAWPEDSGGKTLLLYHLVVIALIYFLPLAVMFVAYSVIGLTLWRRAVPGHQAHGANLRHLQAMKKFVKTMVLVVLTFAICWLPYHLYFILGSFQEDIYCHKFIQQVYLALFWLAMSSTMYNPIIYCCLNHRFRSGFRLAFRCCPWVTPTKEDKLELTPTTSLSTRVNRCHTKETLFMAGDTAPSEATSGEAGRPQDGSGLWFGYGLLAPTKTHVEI
Sequence of human Neurotensin Receptor (NTS), NTSR1 (gene 4923) (P30989 whole entry, looked up): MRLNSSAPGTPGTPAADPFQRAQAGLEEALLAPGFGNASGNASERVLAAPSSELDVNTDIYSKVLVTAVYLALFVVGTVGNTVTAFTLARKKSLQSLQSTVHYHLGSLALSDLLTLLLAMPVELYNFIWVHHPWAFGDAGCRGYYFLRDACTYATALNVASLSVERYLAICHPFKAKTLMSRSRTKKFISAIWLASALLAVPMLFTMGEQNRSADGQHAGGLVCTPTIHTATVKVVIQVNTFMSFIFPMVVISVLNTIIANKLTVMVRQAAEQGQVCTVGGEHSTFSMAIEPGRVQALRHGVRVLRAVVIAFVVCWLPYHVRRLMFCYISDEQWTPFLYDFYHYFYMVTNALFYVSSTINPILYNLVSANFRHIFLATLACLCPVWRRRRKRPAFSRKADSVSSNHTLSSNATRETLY
Sequence of human Orphanin, Opioid Related Nociceptin Receptor 1 (ORL1), OPRL1 (gene 4987) (P41146 whole entry, looked up): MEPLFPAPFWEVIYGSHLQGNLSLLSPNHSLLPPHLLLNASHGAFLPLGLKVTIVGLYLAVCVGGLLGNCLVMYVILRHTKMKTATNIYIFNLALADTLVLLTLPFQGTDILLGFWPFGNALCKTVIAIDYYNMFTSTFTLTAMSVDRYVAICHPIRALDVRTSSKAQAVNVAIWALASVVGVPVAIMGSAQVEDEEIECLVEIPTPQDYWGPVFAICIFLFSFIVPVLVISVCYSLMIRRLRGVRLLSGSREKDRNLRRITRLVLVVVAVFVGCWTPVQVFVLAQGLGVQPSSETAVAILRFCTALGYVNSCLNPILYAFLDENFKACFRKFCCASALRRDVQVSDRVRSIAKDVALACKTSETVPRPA
Sequence of Neuropeptide Y receptor type 2 (Homo sapiens) (P49146 whole entry, looked up): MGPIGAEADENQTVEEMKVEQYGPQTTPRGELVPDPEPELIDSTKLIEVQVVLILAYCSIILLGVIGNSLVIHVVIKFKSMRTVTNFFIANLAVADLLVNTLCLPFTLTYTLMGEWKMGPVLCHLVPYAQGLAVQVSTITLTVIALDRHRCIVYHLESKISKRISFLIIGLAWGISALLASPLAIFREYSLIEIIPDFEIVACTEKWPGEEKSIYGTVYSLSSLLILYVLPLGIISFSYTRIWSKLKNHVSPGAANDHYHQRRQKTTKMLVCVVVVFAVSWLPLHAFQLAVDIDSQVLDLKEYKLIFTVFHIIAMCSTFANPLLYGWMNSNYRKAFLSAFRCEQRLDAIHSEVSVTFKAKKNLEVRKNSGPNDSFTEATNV
Sequence of human Neuropeptide Receptor Y1 (NPY1), NPY1R (gene 4886) (P25929 whole entry, looked up): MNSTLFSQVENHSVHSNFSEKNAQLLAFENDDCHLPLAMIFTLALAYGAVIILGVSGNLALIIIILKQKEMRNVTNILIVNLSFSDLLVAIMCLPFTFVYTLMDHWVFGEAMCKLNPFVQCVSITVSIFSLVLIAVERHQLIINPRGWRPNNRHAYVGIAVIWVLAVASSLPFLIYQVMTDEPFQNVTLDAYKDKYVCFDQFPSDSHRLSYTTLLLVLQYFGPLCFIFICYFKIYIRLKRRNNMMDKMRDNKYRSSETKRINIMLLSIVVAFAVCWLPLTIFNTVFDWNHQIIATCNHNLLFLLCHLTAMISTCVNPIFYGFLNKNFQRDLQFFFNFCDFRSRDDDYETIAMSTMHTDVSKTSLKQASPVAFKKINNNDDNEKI

Oc1ccc(C(c2ccc(O)cc2)(C(F)(F)F)C(F)(F)F)cc1
AC50 [1]: 18.4 µM (active) | AC50 [2]: 11.4 µM (active) | AC50 [3]: 25 µM (active)

Cc1ccc(O)c(C)c1
AC50 [4]: 0.12 µM (active)

O=C(O)C(F)(F)C(F)(F)C(F)(F)C(F)(F)C(F)(F)C(F)(F)C(F)(F)C(F)(F)F
AC50 [5]: 6.2 µM (active)

CC(C)(O)C(=O)Nc1ccc([N+](=O)[O-])c(C(F)(F)F)c1
outcome [6]: inactive

CCC(C)(CC)c1cc(NC(=O)c2c(OC)cccc2OC)on1
AC50 [5]: 1.03 µM (active)

O=S(=O)(O)C(F)(F)C(F)(F)C(F)(F)C(F)(F)C(F)(F)C(F)(F)F
outcome [7]: inactive | AC50 [5]: 14.5 µM (active)

O=C(NC(=O)c1c(F)cccc1F)Nc1cc(Cl)c(OC(F)(F)C(F)F)c(Cl)c1
outcome [5]: inactive

CCCCCCCCCc1ccc(O)cc1
outcome [6]: inactive

N#Cc1ccc(N(CC(N)=O)CC(F)(F)F)cc1C(F)(F)F
outcome [4]: inactive

Cc1cc2c3c(c1)C(c1ccccc1)=N[C@@H](NC(=O)c1ccncc1)C(=O)N3CC2
outcome [8]: inactive | outcome [9]: inactive | outcome [5]: inactive

CCOC(=O)C(O)(c1ccc(Cl)cc1)c1ccc(Cl)cc1
outcome [5]: inactive

O=C(O)C(F)(F)C(F)(F)C(F)(F)C(F)(F)C(F)(F)C(F)(F)C(F)(F)C(F)(F)C(F)(F)F
AC50 [2]: 16.4 µM (active) | outcome [6]: inactive | AC50 [5]: 25 µM (active)

CCC(C)(c1ccc(O)cc1)c1ccc(O)cc1
outcome [8]: inactive | AC50 [2]: 13.2 µM (active)

C[C@]12CCC(=O)C=C1CC[C@@H]1[C@@H]2CC[C@@]2(C)[C@H]1CC[C@]2(C)O
outcome [2]: inactive

CCOP(=S)(OCC)SCSC(C)(C)C
outcome [6]: inactive

CCCCCCCCCC[N+](C)(C)CCCCCCCCCC
AC50 [1]: 2.39 µM (active) | AC50 [10]: 7.12 µM (active) | AC50 [7]: 11.6 µM (active) | AC50 [8]: 2.98 µM (active) | AC50 [9]: 4.36 µM (active) | AC50 [2]: 4.31 µM (active) | AC50 [5]: 14.3 µM (active) | AC50 [3]: 7.48 µM (active)

Oc1c(Cl)c(Cl)c(Cl)c(Cl)c1Cl
outcome [8]: inactive | outcome [6]: inactive | outcome [4]: inactive

CC(C)(c1ccccc1)c1ccc(O)cc1
outcome [1]: inactive | AC50 [8]: 25 µM (active)
